Our source for the cytotoxicity values is PubChem BioAssay AID430 (Sanford-Burnham Center for Chemical Genomics, 2006).

The campaign covered roughly 63,000 compounds. About 1,100 (1.7%) were called active. The entries come from a sample that favours actives as a whole. Entries with a potency or affinity are not part of this list. Unmarked numbers belong to inactive results. No stated cut-off is given here; in the data, active means cytotoxicity above about 50%; inactive means the rest.

The nature of the experiment: HPDE-C7 pancreatic duct cell viability loss – fluorescence, HTS (AID 430).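 Further: cells exposed to compound for 48 hours before viability readout; 0% = vehicle and 100% = reference cytotoxic drug.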 As to conditions: HPDE-C7 pancreatic duct cells viability, at 10 µM, stronger effect = higher value.
Consider `O=C(Cc1ccccc1)N1CCC(C(=O)N2CCN(c3ccc(F)cc3)CC2)CC1`, for which the cytotoxicity was -6.7%.

Consider `Cc1ccc(C(=O)NC(Cc2c[nH]c3ccccc23)C(=O)O)o1` (stereo unspecified), for which the cytotoxicity was -0.1%.

Consider `CCOc1ccc(-c2nc(N)ncc2-c2ccccc2)c(O)c1`, for which the cytotoxicity is 2.3%.

Turning to `CCC(CC)C(=O)Nc1nnc(-c2cccs2)s1`, the cytotoxicity was 5%.

For `CCCNC(=O)NC(=O)COC(=O)c1ccc(OC)c(S(=O)(=O)N2CCCc3ccccc32)c1`, the cytotoxicity was 0.1%.

For `CCOc1ccc(C2=Nn3c(nnc3-c3ccccc3OC)SC2)cc1`, the cytotoxicity was 63.4% (active).

With `CCCCS(=O)(=O)NC1=NCN(CCO)CN1`, the cytotoxicity was -7.4%.

In the case of `CCOC(=O)c1ccc(NC(=O)N2CCc3ccccc32)cc1`, the cytotoxicity is 5.4%.

Regarding `Clc1ccc(SCCn2ccnc2)cc1`, the cytotoxicity was -0.3%.

With `COc1ccc(-n2nc3c(c2NC(=O)c2cc4ccccc4oc2=O)CS(=O)(=O)C3)cc1`, the cytotoxicity is -14.8%.

As for `CCc1cc2c(N3CCCCC3)ncnc2s1`, the cytotoxicity was -21.8%.

As to `Cc1ccc(C2CC(=O)c3cnc(N4CCN(c5ccccc5)CC4)nc3C2)cc1` (stereo unspecified), the cytotoxicity is 9.3%.

On to `Cc1nc(N2CCN(c3ccccc3)CC2)[nH]c(=O)c1Cc1cccc2ccccc12`, for which the cytotoxicity is 7.5%.

Consider `Cc1cccc(NC(=O)Cn2c(C)c(C#N)c3ccccc32)c1C`, for which the cytotoxicity was -4.9%.

Take `O=c1oc2ccc3ccccc3c2cc1-c1nnc(-c2ccccc2)o1`: the cytotoxicity was 13.4%.

With `Cc1c(-c2nc(N)nc(Nc3ccccc3F)n2)oc2ccccc12`, the cytotoxicity is 15%.

In the case of `CC(=O)C(C)Oc1ccc2c3c(c(=O)oc2c1)CCCCC3` (stereo unspecified), the cytotoxicity was -15.5%.

In the case of `Cc1nnc2sc(-c3csc4c3CCCC4)nn12`, the cytotoxicity was -4.3%.

In the case of `Cn1c(=O)c2c(nc(SCC(=O)N3CCCc4ccccc43)n2C)n(C)c1=O`, the cytotoxicity is -17.3%.

In the case of `Oc1ccc2ccccc2c1C=NC12CN3CCN(CN(C3)C1)C2`, the cytotoxicity is 0.3%.

Take `Cc1ccc2nc(NC3=NCN(Cc4ccc5c(c4)OCO5)CN3)nc(C)c2c1`: the cytotoxicity is 8.3%.

In the case of `Cc1ccc(C2NC(=O)c3ccccc3N2)s1` (stereo unspecified), the cytotoxicity is 55.9% (active).

On to `COc1ccccc1NC(=O)c1nc[nH]c1C(=O)Nc1ccccc1OC`, for which the cytotoxicity is 17%.

With `CCCCn1nc(NC(=O)c2cccs2)c2cc3cc(OC)ccc3nc21`, the cytotoxicity was 28.9%.

In the case of `Cc1cc(C)c2cc3c(ccn3C3OC[C@H](O)[C@H](O)[C@H]3O)cc2n1` (stereo partly specified), the cytotoxicity is -2.7%.

`COc1cccc(NC2=NC3(CCCCC3)N=C(N)N2)c1`: the cytotoxicity was 3.1%.

As to `COc1ccc(CCNC(=O)CN(C2CCCCC2)S(C)(=O)=O)cc1OC`, the cytotoxicity is -1%.

Regarding `CCOC(=O)CSC1=C(C#N)C(c2ccco2)C(C(=O)Nc2cccc(C(F)(F)F)c2)=C(C)N1` (stereo unspecified), the cytotoxicity is 12.4%.

Take `Cc1cc2c(c(N3CCOCC3)n1)C(=O)OC2`: the cytotoxicity is -1.9%.

On to `Cc1ccc(C2(C(F)(F)F)NC(=O)N3CCCN=C3S2)cc1` (stereo unspecified), for which the cytotoxicity was -18.8%.

In the case of `CCOC(=O)N1CCC2(CC1)C(C(=O)C13CC4CC(CC(C4)C1)C3)C2(C#N)C#N` (stereo unspecified), the cytotoxicity is -15.7%.

On to `CCOC(=O)c1sc(NC(=O)CSc2nnc(-c3ccco3)n2CC)c(C(=O)OCC)c1C`, for which the cytotoxicity is 31.5%.

Turning to `Cc1ccc(Cl)cc1NC(=O)CC(O)(C(F)(F)F)C(F)(F)F`, the cytotoxicity was 51.2% (active).

In the case of `COc1cccc(N2CCN(Cc3nc4ccccc4c(=O)[nH]3)CC2)c1`, the cytotoxicity is -2.6%.

Consider `O=C(Nc1nc(-c2cccs2)c(-c2ccccc2)s1)c1ccco1`, for which the cytotoxicity was 53.7% (active).

For `CN(CCOC(=O)c1ccc2c(c1)OCCO2)Cc1ccccc1`, the cytotoxicity was -14%.

Consider `O=C(Nc1ccc(Cl)cc1)c1cc2nc(-c3ccco3)cc(C(F)(F)F)n2n1`, for which the cytotoxicity was 66.2% (active).

Regarding `CCOC(=O)C1C(=O)CC(C)(O)C(C(=O)OCC)C1c1ccccc1OC` (stereo unspecified), the cytotoxicity is -17.4%.

Turning to `CCc1ccc(-c2nc(C(N)=O)c3[nH]c(=O)n(-c4ccccc4OC)c3n2)cc1`, the cytotoxicity is 52.3% (active).

Turning to `Cc1cc(N2CCOCC2)n2nc(-c3cccc(F)c3)cc2n1`, the cytotoxicity is -16.6%.

Take `Cc1nn2c(N3CCN(C(=O)c4ccco4)CC3)cc(C(C)(C)C)nc2c1-c1ccccc1`: the cytotoxicity is 75.8% (active).

Regarding `CCOC(=O)C1=C(C)N=C2SC(C)C(=O)N2C1/C=C/c1ccccc1OC` (stereo unspecified), the cytotoxicity is -8.3%.

Consider `COc1cc([C@@H]2c3cc4c(cc3[C@H](O)[C@H]3COC(=O)[C@H]23)OCO4)cc(OC)c1OC`, for which the cytotoxicity is 67.2% (active).

Turning to `CCOC(=O)C1=C(c2ccccc2)Nc2ncnn2C1c1ccccn1` (stereo unspecified), the cytotoxicity was -3.2%.

With `COc1ccc(-c2cc(C(F)(F)F)nc(N3CCCCC3)n2)cc1OC`, the cytotoxicity is -20.9%.

In the case of `O=C(CCc1ccccc1)Nc1ccncc1`, the cytotoxicity is 0.1%.

With `CN1C(=O)C2(c3ccccc31)N(C)CC(c1ccccn1)C21SC(=S)N(Cc2ccco2)C1=O` (stereo unspecified), the cytotoxicity is -9.5%.

Regarding `Cc1nnc2n(Cc3ccccc3)c(=O)c3c4c(sc3n12)CN(Cc1ccccc1)CC4`, the cytotoxicity was 11.3%.

Regarding `O=C(CC(SCCO)c1ccc2c(c1)OCO2)c1cccs1` (stereo unspecified), the cytotoxicity is 54.5% (active).

In the case of `O=C(CN1CCc2ccccc2C1)Nc1ccccc1N1CCCCCC1`, the cytotoxicity is 93.4% (active).

Regarding `COc1ccccc1N1CCN(Cc2cc(Br)c(O)c3ncccc23)CC1`, the cytotoxicity is 5.1%.

Regarding `Cc1[nH]nc(-c2ccc(O)cc2O)c1-c1ccc(Cl)cc1`, the cytotoxicity is 60.1% (active).

On to `O=C(Nc1cccnc1)c1ccc(Cl)c(S(=O)(=O)N2CCCCCC2)c1`, for which the cytotoxicity was 12.4%.

Take `Cc1ccc(OCCSc2nnc(NC(=O)c3ccco3)s2)cc1`: the cytotoxicity was 4.3%.

For `O=C(O)c1cc(Cl)ccc1NC(=O)C1CCCO1` (stereo unspecified), the cytotoxicity is -8.9%.

`CCOC(=O)CC(=O)CSc1nc(N)c(C#N)c(-c2ccc(Cl)cc2)c1C#N`: the cytotoxicity was 54.7% (active).

Take `CCCN(CCC)S(=O)(=O)c1ccc(C(=O)Nc2nnc(-c3cc(OC)cc(OC)c3)o2)cc1`: the cytotoxicity is 47.5%.

Take `Cc1cc(C)c2nc(NC3=NCN(CCN4CCOCC4)CN3)nc(C)c2c1`: the cytotoxicity is -7.5%.

Consider `O=C(O)CCc1ccc(-c2cccs2)n1CC1CCCO1` (stereo unspecified), for which the cytotoxicity was -6.9%.

With `CC1=C(C(=O)OC2CCCCCC2)C(c2ccc(C)o2)C2=C(CCCC2=O)N1` (stereo unspecified), the cytotoxicity is -13.9%.

Regarding `CCOC(=O)CCn1c(CC(=O)OCC)nc2ccccc21`, the cytotoxicity is -8.6%.

Regarding `CCCCOc1ccc(C(=O)Nc2ccncc2)cc1`, the cytotoxicity is 7.8%.

Take `N#Cc1cc2c(nc1SCC(=O)Nc1sc3c(c1C#N)CCC3)CCCCC2`: the cytotoxicity was 23.2%.

In the case of `COc1ccc(OC)c(C2NC(=O)NC(C)=C2C(=O)Nc2ccc(C)cc2C)c1` (stereo unspecified), the cytotoxicity is -13.3%.

Consider `Cc1c(C(=O)Nc2ccccc2Cl)oc2ccc(S(=O)(=O)N3CCC4(CC3)OCCO4)cc12`, for which the cytotoxicity was 22.3%.

For `O=c1[nH]cnc2c1oc1ccccc12`, the cytotoxicity is 1.3%.

In the case of `Cc1ccc(NCc2nnc(SCC(=O)Nc3cccc(O)c3)n2CC2CCCO2)c(C)c1` (stereo unspecified), the cytotoxicity was 8.8%.

Take `Nc1nc(-c2ccc(Cl)cc2)nn1C(=O)c1cccnc1`: the cytotoxicity was 9.3%.

Regarding `COc1cc(Br)cc(/C=N/c2ncn[nH]2)c1O`, the cytotoxicity is 88.6% (active).

Take `O=C(Nc1nc2ccccc2n1CCN1CCCCC1)c1ccco1`: the cytotoxicity was -1.1%.

`O=C(Cn1nnc2ccccc2c1=O)NC1CCCc2ccccc21` (stereo unspecified): the cytotoxicity was -10.4%.

For `Cc1noc(C(=O)Nc2sc3c(c2C#N)CCC3)c1Cl`, the cytotoxicity was 19%.

Regarding `Cc1ccc2[nH]c(=O)c(CN(Cc3nnnn3C3CCCC3)C3CCCCC3)cc2c1`, the cytotoxicity was 9.3%.

Take `Nn1c(SCC(=O)NCc2ccccc2)nnc1C1CC1`: the cytotoxicity was 6.6%.

For `CCCc1cc(C(N)=O)c(NC(=O)C2CCCO2)s1` (stereo unspecified), the cytotoxicity was -5.1%.

On to `CCC(=O)N=c1sc2c(OC)ccc(OC)c2n1C`, for which the cytotoxicity is 1.2%.

`CCOc1ccc2[nH]c3c(N4CCN(c5ccccn5)CC4)ncnc3c2c1`: the cytotoxicity is 62.5% (active).

For the molecule `Cc1cc(=O)[nH]c(/N=C(\N)Nc2cccc3ccccc23)n1`, the cytotoxicity is 0.5%.

For the molecule `COc1cc(C2=NOC(C(=O)Nc3ccc(C)cc3)C2)cc(OC)c1OC` (stereo unspecified), the cytotoxicity was -9.2%.

Take `CCSc1nnc(NC(=O)c2cnccn2)s1`: the cytotoxicity is -7%.

`CCOc1ccc(-c2noc(=O)[nH]2)cc1`: the cytotoxicity was 0.9%.

With `O=C(Nc1ccc2oc(-c3ccccc3F)nc2c1)c1ccc2c(c1)OCCO2`, the cytotoxicity was 46.2%.

With `CCOc1ccccc1C1CC(=O)Nc2cc3c(cc21)OCCO3` (stereo unspecified), the cytotoxicity was 51.1% (active).

Regarding `COCCNC(=O)c1c(N)n(/N=C/c2cccs2)c2nc3ccccc3nc12`, the cytotoxicity is 42.8%.

On to `Cc1ccc(-c2cc(-c3ccccc3Cl)[nH]n2)c(O)c1`, for which the cytotoxicity was 67.3% (active).

In the case of `CCOC(=O)C1=C(CSc2nc3c(cc2C#N)CCC3)OC(N)=C(C#N)C1c1ccccc1` (stereo unspecified), the cytotoxicity was 101% (active).

In the case of `CCN(CC)c1ccc(C(=O)Nc2cccc(F)c2)cc1`, the cytotoxicity is 34%.

As to `O=C(Nc1nnc(-c2cccs2)o1)c1cccc(C(F)(F)F)c1`, the cytotoxicity is 78.7% (active).

As to `N#CC1=C(N)C(C#N)(C#N)[C@H](c2ccncc2)[C@H]2CC3(CC=C12)OCCO3`, the cytotoxicity is -12.1%.

With `CCOC(=O)CS(=O)(=O)c1nc(-c2ccccc2)cc(C(F)(F)F)n1`, the cytotoxicity was 27.1%.

Regarding `CCn1c(=O)c(C(=O)Nc2cccnc2)c(O)c2ccccc21`, the cytotoxicity was 15.8%.

Consider `Cn1cc(C(=O)N2CCN(C(=O)c3ccco3)CC2)c2c3ccccc3n(C)c2c1=O`, for which the cytotoxicity is -1.4%.

Consider `Cc1[nH]nc2c1C(Cc1ccccc1)C(C#N)=C(N)O2` (stereo unspecified), for which the cytotoxicity is -12.3%.

`CCOCC(=O)Nc1cccc(NC(C)=O)c1`: the cytotoxicity was -3.5%.

As for `COc1cc(Br)cc(CN2CCN(C=O)CC2)c1O`, the cytotoxicity is -1.6%.

As for `CC(=O)Oc1ccc(N2C(=O)C3C(C2=O)C2(C)C=CC3(C)O2)cc1` (stereo unspecified), the cytotoxicity is -4%.
